# Screens: PubChem BioAssay, National Center for Advancing Translational Sciences (NCATS)
# IP6K1 inh – blocks human inositol hexakisphosphate kinase 1; Q92551; IP6K1 kinase, ADP-Glo luminescence, 2 h; hits give low values; activity change, % (series mostly up to about 58 µM); 0.81% of 140,000 active; in the data active means activity change below about -25%; further: on the % scale 0 is the no-effect control and ±100 the full control effect
# Target sequence (Q92551 whole entry, looked up): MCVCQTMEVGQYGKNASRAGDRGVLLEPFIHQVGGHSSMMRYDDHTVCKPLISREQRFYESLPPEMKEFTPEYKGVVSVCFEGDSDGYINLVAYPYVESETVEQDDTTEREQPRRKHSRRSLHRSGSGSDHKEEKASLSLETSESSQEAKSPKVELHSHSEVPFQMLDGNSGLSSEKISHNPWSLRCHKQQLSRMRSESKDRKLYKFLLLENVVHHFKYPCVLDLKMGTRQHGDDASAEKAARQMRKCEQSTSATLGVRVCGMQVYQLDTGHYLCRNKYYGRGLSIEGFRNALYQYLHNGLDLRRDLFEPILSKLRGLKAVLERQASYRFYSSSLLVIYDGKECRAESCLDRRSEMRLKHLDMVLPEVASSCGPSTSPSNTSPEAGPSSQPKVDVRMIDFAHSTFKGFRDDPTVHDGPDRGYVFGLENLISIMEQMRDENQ
#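 ADP-Glo luminescence measures ADP made by human IP6K1 during a 2 h RT reaction with ATP/IP6 (mix at 1.3 mM/130 uM); top library doses 57.5 and 19.1 uM final.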
# KDM5B inhibitor – KDM5B demethylase inhibition | KDM5B demethylase, FDH-coupled NADH fluorescence (FDH is formaldehyde dehydrogenase) | Q9UGL1 | Potency, µM (titrated, usually from 57.7 µM), usual class: inhibitors | 2.6% of 220,000 active; active means well fitted inhibition curve with a large enough effect; inconclusive means small, poorly fitted or top-dose-only effect; inactive means no such curve, though single readings can be large or run the other way; further: potency means the concentration at half of the fitted maximal effect; 0% is about no effect; nearly all actives have a fitted effect of over 70% in size
#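 Measured: NADH fluorescence change, 30 min, RT. System: KDM5BΔAP 200 nM final, H3K4me3 peptide, α-KG, Fe(II), ascorbate, NAD⁺ plus FDH, pH 7.5 HEPES. Compounds: titrated, 10 min pre-incubation with enzyme.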
# Numbers without * were called inactive; i = inactive; u = inconclusive; x = no result given. The list is not random: actives were taken first. Their share in the collection is about 2.8%.
SMILES,IP6K1 inh,KDM5B inhibitor
CCc1noc(-c2ccn3c(CNC(=O)Cc4ccccc4OC)nnc3c2)n1,1,u
CN(Cc1cccs1)C(=O)C1CC=CCC1c1nc2ccccc2s1 (stereo unspecified),x,i
Cc1ccccc1-c1nc2cnccn2c1NCCC(=O)N1CCC(C)CC1,19,28µM*
Cn1cccc1CN1CCC2(CC1)CC(=O)c1ccccc1O2,3,25µM*
CC1(C(=O)N2CCC(c3ccccc3)CC2)CCc2cnc(N3CCOCC3)nc21 (stereo unspecified),4,32µM*
N#Cc1cccc(-c2ccnc(N[C@H]3CO[C@H]4[C@@H]3OC[C@@H]4NC(=O)c3ccc4c(c3)OCO4)n2)c1,-1,u
Cc1ccc(S(=O)(=O)N2CCC(C(=O)OC(C)C(=O)N3CCCCCC3)CC2)cc1C (stereo unspecified),x,i
Cc1ccccc1-c1nc(N2CCOCC2)cc2c1CN(c1ccccc1)C2=O,14,35µM*
CCOC(=O)N1CCN(Cc2nc3cc(NC(=O)c4ccccc4OC)ccc3n2C(C)C)CC1,-57*,u
O=C1Nc2ccc(-c3cccc(C(F)(F)F)c3)cc2C(=O)N2CCN(C(=O)c3ccccc3)C[C@H]12,10,u
CCOC(=O)C(NC(=O)C1C2CC3CC(C2)CC1C3)C(=O)OCC (stereo unspecified),x,i
CCCc1noc(-c2cccn3c(CNC(=O)Cc4ccccc4Cl)nnc23)n1,22,u
COc1cc2c(cc1OC)C(C[C@H]1CN(C(=O)c3cccs3)CC[C@H]1CC(=O)O)=NCC2,-3,i
Cn1ncc2c(C(=O)NCc3ccc(F)cc3)cc(-c3ccc([S+](C)(=O)[O-])cc3)nc21,6,50µM*
Cc1nc2ccc(C(=O)NCC3CN(CC(C)C)CCO3)cc2nc1C (stereo unspecified),x,i
O=C1COc2ccc(Nc3ccccc3)nc2CN1Cc1ccccc1,-21,u
O=C(c1cncc(N2CCCC(CCc3cccc(F)c3)C2)n1)N1CCCCC1 (stereo unspecified),30,25µM*
Cn1cc(-c2cnc(Nc3cnccn3)c3c2CCO3)cn1,15,u
COc1cccc(NC(=O)NC[C@@H]2C=C(C)[C@H](CC(=O)N3CCOCC3)C[C@H]2C(C)C)c1,-15,i
CN(C)[C@@H]1[C@@H](NC(=O)CCc2nc3ccccc3[nH]c2=O)[C@H]2CCO[C@H]21,7,28µM*
CCCNC(=O)NCc1nc(-c2ccc(OCC)cc2)oc1C,x,i
COc1ccc(OC)c(/C=C(\C#N)C(=O)Nc2cc(C(F)(F)F)ccc2Cl)c1,x,i
O=C(Nc1ccccc1)c1cc2n(n1)CC(c1ccc(Br)cc1)OC2 (stereo unspecified),27,32µM*
CCNC(=O)COC(=O)c1cc(Cl)cc(Cl)c1,x,i
CN(C)C(=O)CNS(=O)(=O)c1ccc(F)c(Cl)c1,x,i
SMILES,IP6K1 inh,KDM5B inhibitor
COc1ccccc1CNC(=O)C1CCCN1Cc1cccc(-c2ccc(C)c(Cl)c2)c1 (stereo unspecified),18,x
O=C(Cc1ccc(Cl)cc1)NCCc1cccc2cccnc12,x,i
O=C(NC1CCCC1)c1cc(C2CC2)nc2onc(C3CCNC3)c12 (stereo unspecified),7,u
COc1ccccc1N1CCN(c2nccnc2SCC(=O)Nc2cc(Cl)ccc2C)CC1,x,i
N#Cc1cccc(-c2cn3c(n2)N(C(=O)Cc2cccs2)CCC3)c1,11,25µM*
CCSc1oc(-c2ccco2)nc1S(=O)(=O)c1ccc(Br)cc1,6,u
COc1cccc(-c2cc(C(=O)NCC(F)F)c3cnn(C)c3n2)c1,-4,x
C1=C(c2cc(-c3cccc4cn[nH]c34)cn3cncc23)CCOC1,29,32µM*
CCN(CC)C(=S)SCC(=O)c1ccc(OC)cc1,x,i
COc1ccc(NC(=O)c2cc3c(N4CCSCC4)nc(C)cn3n2)cc1,-7,14µM*
Cc1ccc(S(=O)(=O)c2nc(-c3ccccc3)oc2N2CCCCCC2)cc1,11,i
c1cc(CN2CCOCC2)cc(-c2cnn3ccccc23)c1,-15,32µM*
Cc1nn2c(c1-c1ccccc1-c1ccccc1)N(Cc1ccc(O)cc1)CCC2,6,28µM*
O=C(NC1CCN(c2nccc(Nc3ccccc3Cl)n2)CC1)c1ccccc1,-9,x
O=C(NCC1CCCCC1)c1nc2sccn2c1-c1ccccc1,7,x
COCCN1CC(CO)C2(CCN(C(=O)CCn3cc(C)cn3)CC2)C1 (stereo unspecified),12,u
COc1ccc(-c2cc3c(=O)n(CCNC(=O)c4ccc(F)c(F)c4)ccn3n2)cc1,-1,u
O=C(NCCCO)c1ccc2c(c1)C1(CCN(CC3CC3)C1)CN2Cc1ccccc1 (stereo unspecified),-6,35µM*
CCCN1CCN(C(=O)C2(c3ccc(NC(=O)C4CC4)cc3)CCCCC2)CC1,1,i
COCc1nc2nc(-c3ccccc3)c(-c3ccc([S+](C)(=O)[O-])cc3)cc2n1C,9,35µM*
COc1cc2c(cc1OC)C(C[C@H]1CN(C(=O)c3ccco3)CC[C@H]1CC(=O)O)=NCC2,21,28µM*
Cc1ccc2nc(C)c(C)c(C(=O)NCc3nc(-c4ncccn4)no3)c2c1,-1,28µM*
COc1ccccc1CCC(=O)N[C@@H]1CN(c2ccncn2)C[C@H]1CN(C)C,-5,i
COCCn1ccc2c(C3=CCOCC3)nc(-c3cccc(O)c3)cc21,0,40µM*
CC(=O)Nc1ccc(S(=O)(=O)N2C[C@@H]3C[C@H](C2)c2ccc(-c4ccc5ccccc5c4)c(=O)n2C3)cc1,7,25µM*
SMILES,IP6K1 inh,KDM5B inhibitor
CN1CCNc2cc(-c3ccc(N4CCOCC4)cc3)ncc2C1,-13,28µM*
O=C(N[C@H]1CO[C@H]2[C@@H]1OC[C@@H]2Nc1nccc(-c2cccc(F)c2)n1)c1ccccc1,0,u
Cc1ccc(C(C)NC(=O)c2cccnc2)c(C)c1 (stereo unspecified),x,i
Cc1cccc(-c2nc(C#N)c(N3CCN(C(=O)c4cccs4)CC3)o2)c1,x,i
O=C(Cc1ccc(NC(=O)N2CCSc3ncccc32)cc1)NCc1ccccc1,14,u
Cc1[nH]cnc1CN1CCc2nc(C(=O)NCCOc3ccccc3)oc2CC1,5,i
O=C(NCCO)c1cccc(-c2cc(Nc3ccc(OC(F)(F)F)cc3)ncn2)c1,-21,x
Cc1ccc2nc3n(c2c1)[C@@H](CNCc1ccc2c(c1)OCO2)COC3,20,i
Cc1c[nH]c2ccccc12,13,x
O=C(Nc1cccc(-c2ccc(N3CCOCC3)nn2)c1)Nc1cc(F)ccc1F,-13,u
CC(C)CNC(=O)c1ccc2oc(-c3ccccn3)nc2c1,-14,x
O=C(Nc1c(NC2CCCCC2)c2ccccc2oc1=O)c1cccs1,x,i
COc1ccc(OCC(=O)NCCN2CCN(S(=O)(=O)c3ccc(C)cc3)CC2)cc1,x,i
Cn1cnc2cc(-c3ccc(N4CCOCC4)cc3)cc(C(=O)NCc3cccnc3)c21,-1,u
COC(=O)[C@@H]1Cc2c([nH]c3ccccc23)[C@H]2C[C@H](NC[C@H]3CCCO3)C[C@@H](c3ccccc3F)N21,9,28µM*
O=C(C1CCCC1)N1CCCN(c2nc3ncccc3o2)CC1,-14,28µM*
CC(=O)N1CCN(c2nc(-c3c(C)noc3C)cc3c2cc(-c2ccccc2)n3C)CC1,-2,40µM*
